Measurements: PubChem BioAssay (NCATS)
“And” between values parts separate entries of the source, which are not always exact repeats. Equal values may be shown once. Records with an inconclusive call do not appear. The source made the active and inactive calls. Calls come from the whole dose curve.

Assay: qHTS Assay for Lipid Storage Modulators (AID 1519); for activity change, negative = inhibition: % is set by controls: 0 for no effect and ±100 for the full control effect
Details: Drosophila S3 cells, BODIPY lipid droplet/cell ratio, laser cytometry, cells loaded with oleic acid
Description: NIH Molecular Libraries Probe Production Centers Network [MLPCN]
NIH Chemical Genomics Center [NCGC]
Assay Submitter (PI): Beller, Mathias; Max-Planck-Institut fur Biophysikalische Chemie
NCGC Assay Overview: Storing lipids as a reservoir for energy or the anabolism of elementary metabolites is a common feature of probably all cells and is conserved from bacteria to humans. The universal cellular lipid storage organelle is the so-called lipid storage droplet (LD). Although ubiquitous, LDs share a simple structure composed of a hydrophobic core that harbors the storage lipids, which is shielded by a droplet-specific phospholipid monolayer to which proteins are attached. The current model of LD biogenesis involves an incorporation of the lipid core into the membrane leaflets of the endoplasmic reticulum (ER) followed by a subsequent budding-like maturation of a LD, which ultimately pinches off. Once released, LD volume can increase by localized lipogenesis or fusion of existing droplets. Storage lipids are re-mobilized enzymatically by lipase activity. Lipase regulation in the adipocyte is heavily studied and involves multiple components including catecholamine signaling, the LD-associated proteins Perilipin and comparative gene identification-58 (CGI-58) and at least two lipases named hormone sensitive lipase (HSL) and adipocyte triglyceride lipase (ATGL). LD regulation outside of the adipocyte is poorly understood and only few components are known. However, there is an urgent need to learn more about ectopic fat depots as mislocalized storage of lipids, for example in the liver or muscle, is an eminent health problem associated with insulin resistance or the metabolic syndrome. We developed a laser-scanning cytometer assay to enable 1,536-well screening and combined the results of the small molecules screen with an RNAi database based on lipid storage.
NCGC Assay Protocol Summary:
We dispensed 4 uL of cells at 1.25 x 10^6 cells/mL into LoBase Aurora COC 1,536-well plates (black walled, clear bottom) with a bottle-valve solenoid-based dispenser (Aurora) to obtain 5,000 cells/well. Triacsin C (Sigma-Aldrich T-4540), an inhibitor of long-chain fatty acyl CoA synthetase that blocks synthesis of triglycerides, was used as a positive control for lipid under-storage. A total of 23 nL of compound solution of different concentrations were transferred to the assay plates using a Kalypsys pin tool equipped with a 1,536-pin array containing 10-nL slotted pins (FP1S10, 0.457-mm diameter, 50.8 mm long; V&P Scientific). One microliter of oleic acid (400 uM) was added, and the plate was lidded with stainless steel rubber gasket lined lids containing pinholes. […] Fluorescence was detected by excitation of the fluorophores with a 488-nm laser on an Acumen Explorer (TTP Lab Tech). The total intensity in channel 1 (500-530 nm) reflected lipid droplet accumulation. […] The ratio of the total intensity in PMT channel 1 over total intensity of channel 3 was also calculated. Percent activity was computed relative to an internal control (100% inhibited lipid droplet deposition due to the presence of 20 uM Triacsin C), which was added to 32 wells/plate.

[1] = measured here: cell count channel max response
[2] = measured here: lipid channel max response

SMILES	activity change, negative = inhibition (at 25.7 µM (top of the series))	activity change, negative = inhibition (at 57.5 µM (top of the series))	max response [1]	max response [2]
Nc1nc(N)c2nc(-c3ccccc3)c(N)nc2n1	-0.107% (inactive)	-0.933% (inactive)	-4.41% and -12.1%	-2.65% and -13.5%
CC(C)[N+](C)(CCOC(=O)C1c2ccccc2Oc2ccccc21)C(C)C	0.9% (inactive)	–	-9.66%	-8.2%
CN(C)CC/C=C1\c2ccccc2COc2ccccc21	1.34% (inactive)	2.32% (inactive)	-10.6% and 12%	-7.69% and 14%
Cc1scc2c1N(C(=O)CN1CCN(C)CC1)c1ccccc1NC2=O	-2.57% (inactive)	0.86% (inactive) and 1.7% (inactive) and 0.0907% (inactive)	-8.48% [middle of 4 runs]	–
CCn1cc(C(=O)O)c(=O)c2cc3c(cc21)OCO3	-1.05% (inactive)	2.77% (inactive)	12% and 70.6%	10.4% and 75.7%
COC(=O)C1=C(C)NC(C)=C(C(=O)OCCN(C)Cc2ccccc2)C1c1cccc([N+](=O)[O-])c1 (configuration not stated)	–	2.25% (inactive)	-9.5%	-7.38%
Fc1ccc(C(c2ccc(F)cc2)N2CCN(C/C=C/c3ccccc3)CC2)cc1	–	-1.34% (inactive)	15.3%	15.1%
OC(CCN1CCCCC1)(c1ccccc1)C1CCCCC1 (configuration not stated)	–	1.74% (inactive)	-10.4%	-6.71%
CNC1(C)C2CCC(C2)C1(C)C (configuration not stated)	–	2.62% (inactive)	45.4%	47.5%
O=C(O)CN(CCOCCOCCN(CC(=O)O)CC(=O)O)CC(=O)O	–	0.929% (inactive)	-9.11%	-9.56%
CCCCCCCC/C=C\CCCCCCCC(=O)NCc1ccc(O)c(OC)c1	–	-24.2% (inactive)	15.7%	-12.6%
CCN1CCC[C@H]1CNC(=O)c1c(O)c(Cl)cc(Cl)c1OC	–	1.67% (inactive) and 3.44% (inactive)	12.1% and 6.79%	12.8% and 10.2%
Cc1ccc(=O)n(-c2ccccc2)c1	–	1.81% (inactive)	6.64%	9.28%
